ChEMBL document CHEMBL3988442, “University of Dundee, Small-Polar-MMV Screening Library” (2021)
The whole screen tested about 48,000 compounds, of which about 13,000 (27%) showed an effect of 50% or more. The list shows a part of the results.

These compounds were tested on Wolbachia pipientis (assay: Anti-Wolbachia Cell-Based Screen). Settings: 5 µM.
Type: functional
Design: scale not given: in the data most compounds retested in dose-response had high values

Structure (SMILES)	Percent Effect [%]
O=C(c1cc(-c2ccco2)nc2c(Cl)cccc12)N1CC[C@H]2CNC[C@H]21	-4.812
COc1ccc(CN(C(=O)C2CCCS2)c2ccncc2)cc1 (stereo unspecified)	-11.82
O=C(O)C(F)(F)F.O=C(c1cscn1)N1CC[C@@H]2[C@@H]1CCN2CC1CCOCC1	90.26
CC(=O)N1CCC(C)(c2nc(C)no2)CC1	134.3
Cc1ccc(NC2CCN(C(=O)CCc3c(C)noc3C)CC2)nn1	116
COC(=O)c1oc(CNC(C)(C)c2ccc3c(c2)OCCO3)cc1C	-6.562
CN(C)C(=O)CS(=O)(=O)Cc1cc(Cl)c2c(c1)OCCCO2	-2.577
Cl.Cl.O=C(NCc1cncc2c1CCN(C1CCOC1)C2)c1ccco1 (stereo unspecified)	112.9
COc1ncccc1CNC1CCc2c(ccc(=O)n2CC2CC2)C1.O=C(O)C(F)(F)F.O=C(O)C(F)(F)F (stereo unspecified)	98.83
O=C(NCc1ccccc1)N1CCn2c(Cn3cccn3)cnc2C1	-1.854
CN(c1ncnc2c1cnn2C)C1CCCN(c2cccnn2)C1 (stereo unspecified)	-20.96
c1ccc(OCCNC2CCN(c3ncccn3)CC2)cc1	-7.109
CC(C)(N)C(=O)N1CCCC(c2cncc(Oc3cccnc3)n2)C1 (stereo unspecified)	102.7
NCCC(=O)N1CCC2(CC1)CN(C(=O)Cc1cccc(Cl)c1)CCO2	105.1
O=C(C1CCN(c2snc3ccccc23)CC1)N1CCCCCC1	0.1158
O=C(Cc1ccsc1)N1CCC2(CCCN(CC3CCOCC3)C2)C1 (stereo unspecified)	-0.5355
COCCc1noc(CN2CCCC2Cn2nc(C)nc2C)n1 (stereo unspecified)	103.9
Cc1nn(C)c(N2CCOCC2)c1CNCC1CCCN1C (stereo unspecified)	-4.188
O=C(CCc1cn[nH]c1)N1C[C@@H](CN2CCCCCC2)[C@@H](CO)C1	3.932
CCNC(=O)C1CCN(c2cc(-c3ccccc3)nc3ccnn23)C1 (stereo unspecified)	11.77
NC(=O)NCCC(=O)NCc1cccnc1N1CCc2ccccc2C1	5.248
Cc1ccc(CNc2cnn(CC(F)F)c2)cc1C	-20.79
Cc1cnn(C2CCCN(C(=O)C3=NN(C)C(=O)CC3)C2)c1 (stereo unspecified)	5.956
COc1ccc(C(O)CNc2c(C#N)c(=O)n(C)c(=O)n2C)cc1 (stereo unspecified)	-9.845
Cc1cccc(C)c1CN1C(=O)CC2(CCSC2)C1=O (stereo unspecified)	-6.047
Cc1cccc(-c2ccc(C(=O)NCC3CCCOC3)c(=O)[nH]2)c1 (stereo unspecified)	108.2

Structure (SMILES)	Percent Effect [%]
CN(C)CCCn1ccc(-c2cccc(-c3cncnc3)c2)n1	-27.48
Cc1c(C)n(CC(O)CN2CCC(C)CC2)c2c(Cl)cccc12 (stereo unspecified)	-13.14
COc1cccc(-n2c(C)cc(C(=O)NS(C)(=O)=O)c2C)c1	-4.667
O=C(O)COc1ccc(Cl)cc1CN1CCC2(CCOCC2)CC1	5.352
Cc1nnc(CSc2n[nH]c(-c3ccccn3)n2)o1	3.251
Cc1ncsc1-c1nnc(C2CCN(Cc3cccc(F)c3F)CC2)o1	117.8
COc1cc(C(=O)N(C)C(C)Cc2cc(C)ccn2)ccn1 (stereo unspecified)	-2.709
CCOCc1nn(C)c2c1CN(CCO)CC2	105.8
Brc1ccc(NCCCOC2CCOCC2)nc1	3.889
Cc1cc(C)cc(S(=O)(=O)NCC2CNCCOC2)c1 (stereo unspecified)	5.985
Cc1ccc(CN2CCOC3(CCCN(C(=O)c4ccco4)C3)C2)o1 (stereo unspecified)	-7.626
O=C(c1ncoc1-c1ccco1)N1CCCN(c2ncccn2)CC1	-13.17
Cc1noc(C2CCC3(CCN(C(=O)c4sccc4C)CC3)O2)n1 (stereo unspecified)	105.9
CN(CC1CC1)S(=O)(=O)c1ccc(C(F)(F)F)cc1C#N	-1.577
COc1ccc(N(C(=O)c2cnc(C)cn2)C(C)C)cc1F	9.374
O=C1CCN(C(=O)C2(c3ccc(F)cc3)CCOCC2)CCN1	5.245
Cc1nc(C)n(CCNC2CCN(c3ncnc4c(C)csc34)CC2)n1	-4.781
Cc1nc(N(C)C)nc(-c2cccc(-c3ccn(CCCF)n3)c2)c1C	99.28
Cc1ccn(CCC(=O)NCCc2ccco2)n1	109.8
CC(C(=O)N1CCN(c2ccccc2Cl)CC1)n1cncn1 (stereo unspecified)	9.073
Cc1[nH]ncc1C(=O)N1CCN(CC(O)C(C)(C)C)CC1 (stereo unspecified)	6.282
NCCn1cc(C(=O)NCc2ccccc2-n2cccn2)nn1	-2.966
c1ccc(C2CN(C3CC3)CC3(CCN(Cc4ncc[nH]4)CC3)C2)cc1 (stereo unspecified)	-18.37
Cc1cnn(CC2CCCCN2C(=O)c2ccc(CN(C)C)cc2)c1 (stereo unspecified)	17.54
CN(C)C(=O)c1nnn(-c2ccc(Br)cc2)n1	110.9
